Test results published in the supplement of paper PMC11732987, “Enantioselective OTUD7B fragment discovery through chemoproteomics screening and high-throughput optimisation” (Communications Chemistry, 2025).

Tests used:
Assay in all cases: log2 ratio of Biotin-Ahx-Ub-VS probe labelling (fragment/DMSO); higher = less target engagement (more negative = stronger competition), active = hit call of the paper (q ≤ 0.05, log2 ratio ≤ -1)
Conditions in all cases: compound concentration: 200 uM; treatment time: 3 h
OTUD6B = target: T1, OTUD6B (UniProt Q8N6M0)
T1 sequence (whole entry): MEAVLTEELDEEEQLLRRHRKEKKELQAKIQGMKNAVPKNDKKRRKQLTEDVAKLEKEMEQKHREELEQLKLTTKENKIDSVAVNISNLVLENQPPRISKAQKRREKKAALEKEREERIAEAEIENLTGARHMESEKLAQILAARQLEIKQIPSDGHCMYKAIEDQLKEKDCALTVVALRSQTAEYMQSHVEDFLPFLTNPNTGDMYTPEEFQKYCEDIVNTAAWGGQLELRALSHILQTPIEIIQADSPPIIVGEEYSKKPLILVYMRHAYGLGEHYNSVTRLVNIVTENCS
Procedure, shortened: (§1)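 Using Biotin-Ahx-Ub-VS at 0.5 µM final for 1 h, DUBs were labelled in HEK293T lysate (495 µg per sample) that had first been treated in triplicate with fragment at 200 µM or vehicle for 3 h. NeutrAvidin enrichment, LysC and trypsin digestion and diaPASEF LC-MS/MS followed. Spectronaut label-free quantities were global-median-normalised. Values are average log2 fragment/vehicle ratios by unpaired t-test, using proteins with ≥2 unique peptides.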

OTUD7B = target: T2, OTUD7B (UniProt Q6GQQ9)
T2 sequence (whole entry): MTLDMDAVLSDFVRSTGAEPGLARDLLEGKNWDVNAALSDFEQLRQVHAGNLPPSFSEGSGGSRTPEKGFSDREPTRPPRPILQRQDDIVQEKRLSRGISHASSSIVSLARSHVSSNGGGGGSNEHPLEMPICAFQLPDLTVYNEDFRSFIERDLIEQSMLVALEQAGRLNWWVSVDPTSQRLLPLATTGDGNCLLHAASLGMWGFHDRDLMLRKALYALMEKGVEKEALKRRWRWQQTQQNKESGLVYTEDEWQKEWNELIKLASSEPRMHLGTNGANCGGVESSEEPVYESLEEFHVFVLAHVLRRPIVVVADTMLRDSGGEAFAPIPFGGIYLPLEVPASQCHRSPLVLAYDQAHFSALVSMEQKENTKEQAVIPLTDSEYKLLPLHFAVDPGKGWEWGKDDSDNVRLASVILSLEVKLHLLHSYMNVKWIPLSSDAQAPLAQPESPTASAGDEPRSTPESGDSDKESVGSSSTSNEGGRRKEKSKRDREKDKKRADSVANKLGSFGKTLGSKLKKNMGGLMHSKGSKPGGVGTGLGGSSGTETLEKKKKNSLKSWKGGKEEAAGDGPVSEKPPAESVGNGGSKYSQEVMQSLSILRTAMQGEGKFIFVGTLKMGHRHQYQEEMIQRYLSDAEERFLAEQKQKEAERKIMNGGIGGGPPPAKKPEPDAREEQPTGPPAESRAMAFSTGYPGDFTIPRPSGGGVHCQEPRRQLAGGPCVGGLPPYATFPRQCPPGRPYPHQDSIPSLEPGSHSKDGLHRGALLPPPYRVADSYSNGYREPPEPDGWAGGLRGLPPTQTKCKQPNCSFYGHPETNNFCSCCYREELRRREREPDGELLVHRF
Procedure, shortened: as §1

PRPF8 = PRPF8 (UniProt Q6P2Q9)
Procedure, shortened: as §1

PSMD7 = target: T3, PSMD7 (UniProt P51665)
T3 sequence (whole entry): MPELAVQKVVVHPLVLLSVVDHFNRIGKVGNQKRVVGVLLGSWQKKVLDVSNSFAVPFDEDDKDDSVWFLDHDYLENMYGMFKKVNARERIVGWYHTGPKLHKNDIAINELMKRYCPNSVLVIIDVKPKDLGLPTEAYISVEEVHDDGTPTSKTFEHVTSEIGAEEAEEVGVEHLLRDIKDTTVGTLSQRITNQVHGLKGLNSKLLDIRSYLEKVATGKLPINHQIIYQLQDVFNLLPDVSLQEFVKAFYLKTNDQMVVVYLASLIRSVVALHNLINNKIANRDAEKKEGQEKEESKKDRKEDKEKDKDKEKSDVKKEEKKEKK
Procedure, shortened: as §1

UCHL1 = UCHL1 (UniProt P09936)
Procedure, shortened: as §1

UCHL3 = target: T4, UCHL3 (UniProt P15374)
T4 sequence (whole entry): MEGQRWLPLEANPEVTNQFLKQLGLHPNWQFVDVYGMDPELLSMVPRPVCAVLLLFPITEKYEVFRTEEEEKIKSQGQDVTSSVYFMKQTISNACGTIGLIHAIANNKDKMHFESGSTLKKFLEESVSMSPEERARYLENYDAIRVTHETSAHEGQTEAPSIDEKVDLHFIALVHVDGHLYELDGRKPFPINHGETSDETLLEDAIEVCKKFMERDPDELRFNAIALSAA
Procedure, shortened: as §1

UCHL5 = target: T5, UCHL5 (UniProt Q9Y5K5)
T5 sequence (whole entry): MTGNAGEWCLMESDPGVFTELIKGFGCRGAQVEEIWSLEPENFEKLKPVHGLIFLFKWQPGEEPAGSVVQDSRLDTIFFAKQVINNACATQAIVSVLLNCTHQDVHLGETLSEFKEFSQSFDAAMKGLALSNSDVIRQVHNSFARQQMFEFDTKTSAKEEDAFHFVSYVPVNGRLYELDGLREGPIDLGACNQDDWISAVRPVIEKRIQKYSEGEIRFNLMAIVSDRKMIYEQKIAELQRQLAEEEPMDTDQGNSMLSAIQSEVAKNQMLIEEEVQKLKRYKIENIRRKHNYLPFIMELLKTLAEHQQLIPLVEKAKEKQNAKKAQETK
Procedure, shortened: as §1

USP10 = USP10 (UniProt Q14694)
Procedure, shortened: as §1

USP15 = target: T6, USP15 (UniProt Q9Y4E8)
T6 sequence (whole entry): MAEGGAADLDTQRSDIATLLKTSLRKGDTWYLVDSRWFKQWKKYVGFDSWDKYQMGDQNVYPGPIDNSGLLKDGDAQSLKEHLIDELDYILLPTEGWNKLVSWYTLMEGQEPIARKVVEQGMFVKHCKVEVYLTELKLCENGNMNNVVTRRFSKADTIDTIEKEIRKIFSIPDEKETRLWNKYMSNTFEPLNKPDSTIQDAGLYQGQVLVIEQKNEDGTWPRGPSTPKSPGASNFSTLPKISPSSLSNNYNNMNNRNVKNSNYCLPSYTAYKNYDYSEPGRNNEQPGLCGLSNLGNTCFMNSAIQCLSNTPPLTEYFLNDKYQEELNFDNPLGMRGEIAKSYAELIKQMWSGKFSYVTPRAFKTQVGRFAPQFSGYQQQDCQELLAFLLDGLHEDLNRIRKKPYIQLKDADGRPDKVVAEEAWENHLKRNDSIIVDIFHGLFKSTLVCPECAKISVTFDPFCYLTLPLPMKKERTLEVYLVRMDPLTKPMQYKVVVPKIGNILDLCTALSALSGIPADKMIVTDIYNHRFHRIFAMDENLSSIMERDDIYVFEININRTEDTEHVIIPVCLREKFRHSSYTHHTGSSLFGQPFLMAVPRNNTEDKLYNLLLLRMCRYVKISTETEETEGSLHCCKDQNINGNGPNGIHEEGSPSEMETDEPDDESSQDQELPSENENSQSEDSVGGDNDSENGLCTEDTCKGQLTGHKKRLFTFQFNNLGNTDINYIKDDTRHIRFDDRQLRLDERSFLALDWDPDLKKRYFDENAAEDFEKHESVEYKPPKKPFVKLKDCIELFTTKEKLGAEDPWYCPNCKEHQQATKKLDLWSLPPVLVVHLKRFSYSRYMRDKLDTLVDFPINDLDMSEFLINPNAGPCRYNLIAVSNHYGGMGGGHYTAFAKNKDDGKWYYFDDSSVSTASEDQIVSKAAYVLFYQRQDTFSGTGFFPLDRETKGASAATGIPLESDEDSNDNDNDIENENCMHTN
Procedure, shortened: as §1

Measured: log2 ratio of Biotin-Ahx-Ub-VS probe labelling

UCHL1, sequence (P09936 whole entry, looked up): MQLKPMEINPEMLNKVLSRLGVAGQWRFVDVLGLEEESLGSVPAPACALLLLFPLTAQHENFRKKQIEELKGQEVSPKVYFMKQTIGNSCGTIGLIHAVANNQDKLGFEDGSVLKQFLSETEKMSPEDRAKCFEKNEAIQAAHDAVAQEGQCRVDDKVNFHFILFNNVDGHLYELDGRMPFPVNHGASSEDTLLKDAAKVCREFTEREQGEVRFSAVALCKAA
USP10, sequence (Q14694 whole entry): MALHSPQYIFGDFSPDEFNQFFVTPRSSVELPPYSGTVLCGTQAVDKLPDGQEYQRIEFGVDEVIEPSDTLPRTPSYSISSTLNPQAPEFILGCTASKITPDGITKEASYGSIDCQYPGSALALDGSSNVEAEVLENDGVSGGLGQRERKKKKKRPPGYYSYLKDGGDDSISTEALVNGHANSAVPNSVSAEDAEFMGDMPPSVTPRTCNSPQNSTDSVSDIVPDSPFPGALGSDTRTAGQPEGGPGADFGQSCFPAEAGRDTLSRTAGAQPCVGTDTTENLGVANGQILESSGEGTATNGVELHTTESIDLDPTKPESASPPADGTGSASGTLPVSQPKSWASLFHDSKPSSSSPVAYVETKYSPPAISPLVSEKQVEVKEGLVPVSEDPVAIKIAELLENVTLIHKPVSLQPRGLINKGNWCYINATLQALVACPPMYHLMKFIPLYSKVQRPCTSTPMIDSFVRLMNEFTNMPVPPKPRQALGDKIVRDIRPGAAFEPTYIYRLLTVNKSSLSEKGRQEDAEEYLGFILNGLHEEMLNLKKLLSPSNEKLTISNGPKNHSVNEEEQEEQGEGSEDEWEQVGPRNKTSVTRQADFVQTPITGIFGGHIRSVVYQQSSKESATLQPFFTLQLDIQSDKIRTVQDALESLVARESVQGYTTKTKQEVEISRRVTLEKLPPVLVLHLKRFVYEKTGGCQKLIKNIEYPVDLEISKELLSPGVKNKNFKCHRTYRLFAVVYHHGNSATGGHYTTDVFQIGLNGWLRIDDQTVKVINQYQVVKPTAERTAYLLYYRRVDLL

O=C(CCl)NCCc1ccc(F)cc1
inactive: OTUD6B 0.0481 | OTUD7B -0.435 | PRPF8 -0.0623 | PSMD7 0.0236 | UCHL3 0.132 | UCHL5 -0.0307 | USP10 -0.0913 | USP15 -0.0724
active: UCHL1 -1.09
